# Test results as given in PubChem BioAssay (NCI).
# About 83,000 compounds went through this panel and 20% of them were active in at least one assay; those are over-represented in the sample as a whole.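 Note: values are percent growth. 100 is the growth of untreated cells, values between 100 and 0 indicate rising inhibition; between -100 and 0 indicates cell death.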 A number with no mark means an inactive call. Active and inactive are the calls of the source. Rule for the calls: active = growth percent below 10; inactive = the rest.
# Assays:
# Assay in all cases: NCI-60 one-dose screen, 48 h (100 = growth as untreated, 0 = no growth, -100 = all killed)
# Conditions in all cases: 10 µM
# NCI-H23 lung = test system: NCI-H23 lung
# NCI-H226 lung = test system: NCI-H226 lung
# HOP-62 NSCLC = test system: HOP-62 NSCLC
# NCI-H460 lung = test system: NCI-H460 lung
# HOP-92 NSCLC = test system: HOP-92 NSCLC
# NCI-H522 lung = test system: NCI-H522 lung
# A549/ATCC NSCLC = test system: A549/ATCC NSCLC
# 786-0 renal = test system: 786-0 renal
# COLO 205 colon = test system: COLO 205 colon
# DU-145 prostate = test system: DU-145 prostate
# K-562 leukemia = test system: K-562 leukemia
# MALME-3M melanoma = test system: MALME-3M melanoma
# MDA-MB-231 breast = test system: MDA-MB-231 breast
# RXF 393 renal = test system: RXF 393 renal
# SF-268 CNS = test system: SF-268 CNS
# SF-295 CNS = test system: SF-295 CNS
# SF-539 CNS = test system: SF-539 CNS
# UACC-257 melanoma = test system: UACC-257 melanoma
# M14 melanoma = test system: M14 melanoma
SMILES,growth (NCI-H23 lung),growth (NCI-H226 lung),growth (HOP-62 NSCLC),growth (NCI-H460 lung),growth (HOP-92 NSCLC),growth (NCI-H522 lung),growth (A549/ATCC NSCLC) [%],growth (786-0 renal),growth (COLO 205 colon),growth (DU-145 prostate) [%],growth (K-562 leukemia),growth (MALME-3M melanoma),growth (MDA-MB-231 breast),growth (RXF 393 renal),growth (SF-268 CNS),growth (SF-295 CNS),growth (SF-539 CNS),growth (UACC-257 melanoma),growth (M14 melanoma)
CC(C)(C)OC(=O)N1CCc2c(sc3ncnc(N/N=C/c4ccccc4Br)c23)C1,74%,78%,85.8%,49.2%,80.8%,68.2%,68.1,69.2%,27.6%,91.9,15.9%,90.4%,81.3%,81.8%,87.8%,89.5%,80.6%,82.6%,83.3%
Cc1ccc(/C=C2/C(=O)N(C)c3ccc(S(=O)(=O)Nc4ccc(C(C)(C)C)cc4)cc32)s1,67%,63.9%,24.8%,98%,79.2%,75.5%,68.5,67.4%,86.5%,87.3,79.8%,57.6%,35.2%,41.8%,67.4%,88%,23%,85.7%,83.1%
CN1CCN(CC(=O)Nc2cccc(-n3cc(-c4ccncc4)c(-c4ccc(Cl)c(O)c4)n3)c2)CC1,50.4%,74.3%,58.6%,13.3%,15.4%,18.1%,29.3,33.6%,13.5%,19.4,11.8%,46.3%,46.1%,35%,47.7%,21.8%,0.848% (active),24.9%,8.05% (active)
O=S(=O)(Oc1ccc(-c2ccc3sccc3c2)cc1)c1ccccc1,89%,92.5%,113%,103%,111%,87.3%,100,100%,109%,107,89.6%,105%,97.3%,97.1%,105%,93.9%,108%,104%,114%
C=CCn1c(SCC(=O)Nc2ccc(C(=O)/C=C/c3ccc(Cl)cc3)cc2)nnc1-c1cc(-c2ccccc2)nc2ccccc12,66.3%,73.6%,86.1%,98.6%,91.5%,60.5%,89.7,86.7%,99.5%,95.6,27.6%,87.1%,58.3%,63.9%,76%,102%,69.8%,93.4%,76.3%
CC[C@@H](C(=O)[C@@H](C)[C@@H](O)[C@H](C)[C@@H]1O[C@@H]([C@@H](CC)C(=O)O)CC[C@@H]1C)C1O[C@]2(C=CC(=O)[C@]3(CC[C@@](C)([C@H]4CC[C@](O)(CC)[C@H](C)O4)O3)O2)[C@H](C)C[C@@H]1C (some centres undefined),30.5%,28.3%,41.9%,23.8%,73.5%,24.6%,28.3,24.7%,10.1%,48,13.8%,-64.8% (active),30.3%,25.8%,50.6%,4.02% (active),16.2%,42.9%,9.56% (active)
O=C1c2ccccc2C(=O)c2c1ccc1c(=O)n(-c3ccccc3C(F)(F)F)nnc21,3.9% (active),35.9%,23.8%,5.82% (active),37.1%,16.7%,13.1,60.5%,8.51% (active),47.7,15.2%,-51.3% (active),3.26% (active),28.9%,43.2%,52.5%,-27.2% (active),-23.6% (active),5.14% (active)
COc1cc(NC(=O)Nc2cnc(Nc3ccc(N4CCOCC4)cc3)nc2Oc2cccc(OC)c2)cc(OC)c1,61.3%,7.06% (active),32.1%,23.9%,4.67% (active),27.5%,23.4,-25.6% (active),46.2%,36.9,55.4%,8.57% (active),16.9%,-32.5% (active),50%,34.6%,-68.4% (active),48%,45.2%
Cc1nn(-c2ccc(-c3ccc(OC(F)(F)F)cc3)cc2)c2nc(Cc3ccccc3)nc(N)c12,64.9%,42.5%,45.9%,3.39% (active),59%,73.7%,16.7,5.79% (active),65.2%,75.5,63.7%,83.8%,48.3%,77.9%,54.3%,47.7%,80.3%,78.8%,69%
CC(C)c1cc(N=O)cc(C(C)C)c1O,95.2%,102%,101%,103%,108%,97.7%,97,104%,112%,119,106%,110%,99.3%,110%,104%,102%,109%,94.8%,123%
O=C(CCCCC(=O)Oc1c(Cl)cc(Cl)cc1[N+](=O)[O-])Oc1c(Cl)cc(Cl)cc1[N+](=O)[O-],96.5%,106%,102%,106%,118%,89.5%,103,101%,121%,106,85.9%,98.8%,106%,120%,96.3%,97.2%,100%,99.5%,103%
CC(=O)C1CCC2C3CC=C4CC(SC(=N)N)CCC4(C)C3CCC12C (centres undefined),61.8%,56.6%,82.5%,16.7%,30.2%,61.5%,47.5,48%,-100% (active),75.5,-5.34% (active),-6.9% (active),46.6%,25.6%,72%,51.1%,65.5%,13.6%,18.3%
CC(C)C[C@H](NC(=O)Cn1cccc(CNC(=O)c2ccccc2)c1=O)B(O)O,23.7%,-66% (active),5.64% (active),27.8%,-11.3% (active),-9.79% (active),43.9,29.5%,30.6%,43.1,11.6%,-35.3% (active),-2.81% (active),-19% (active),-19.5% (active),1.43% (active),-16.6% (active),-9.26% (active),12.2%
CCN(CC)CCOc1ccc2c(c1O)C(=O)c1ccccc1C2=O,82.4%,86.2%,73.3%,84.5%,75.3%,82.6%,78.6,80.1%,46.6%,95.4,71.6%,109%,82.8%,77.7%,90.1%,91.5%,91.9%,94.7%,92%
CCOC(=O)c1cc(C(=O)c2ccc(OC)c(OC)c2)n2ccncc12,97.4%,101%,106%,106%,94.9%,74%,99.3,106%,115%,102,87.5%,112%,91.4%,106%,109%,102%,99.3%,102%,102%
CN(C)CCOc1ccc(-c2nc3sccn3c2-c2ccnc(S(C)(=O)=O)n2)cc1,103%,102%,87.5%,103%,57%,106%,95,105%,114%,112,102%,112%,110%,113%,117%,103%,102%,101%,112%
